RE007 growth inh – qHTS Assay for Inhibitors of the HIV-1 protein Vpr; S. pombe RE007 Vpr strain, BacTiter-Glo ATP luminescence, 24 h; Potency, µM (highest dose often 92.2 µM), without a hit: top-dose activity change, negative = less growth, usual class: inhibitors; 360,000 compounds, 0.21% hits; active = well fitted falling curve with a large enough effect; inconclusive = small, poorly fitted or top-dose-only effect; inactive = no such curve, though single readings can be large or run the other way; note: nearly all actives have a fitted effect of over 50% in size
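Fission yeast strain RE007, carrying one chromosomally integrated HIV-1 vpr copy, was seeded at OD 0.01 in PMG+AL medium with 23 nL pinned compound. After 24 h at 30 °C and 99% humidity, viability was read by BacTiter-Glo luminescence.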
LmPK inhibitor – qHTS Assay for Inhibitors of Leishmania Mexicana Pyruvate Kinase (LmPK). Q27686. purified LmPK, Kinase-Glo ATP luminescence, 1 h. Potency, µM (doses to about 57.5 µM), for the others: at the highest dose activity change, negative = inhibition, hits mostly inhibitors. 290,000 compounds, 0.37% hits
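In 50 mM imidazole pH 7.2 with 7 mM MgCl2, LmPK (0.1 nM) turned over PEP (0.5 mM) and ADP (0.1 mM) for 1 h at room temperature. Luciferase read-out of ATP.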
Tb PYK inh – qHTS of Trypanosoma Brucei Inhibitors. pyruvate kinase (Trypanosoma brucei), Q57TT1. AID 624173, 2012. 410,000 compounds, 0.12% hits. Potency, µM (doses to about 76.8 µM), inactives show top-dose activity, negative = inhibition, hits mostly inhibitors. TbPYK enzyme, Kinase-Glo Plus ATP luminescence, 45 min; note: nearly all actives have a fitted effect of over 50% in size
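TbPYK + substrate in 50 mM TEA pH 7.2, 100 mM KCl, 10 mM MgCl2, 0.05% BSA, 0.01% Tween-20; cpd pinned; ADP 130 uM final; 45 min RT; Kinase-Glo Plus 10 min; luminescence endpoint.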
Giardia FBPA inh-1 – qHTS Assay for Inhibitors of Fructose-1,6-bisphosphate Aldolase from Giardia Lamblia; AID 2451, 2010; Potency, µM (series often up to 59.6 µM), for inactives: top-dose activity, negative = inhibition, most hits filed as inhibitors; 290,000 compounds, 0.71% hits; purified Giardia FBPA; note: nearly all actives have a fitted effect of over 55% in size
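Giardia FBPA (40 nM reagent) was preincubated 10 min at RT with compound (up to 57.5 uM final), then substrate plus GAPDH/TPI/NAD/arsenate coupling system with diaphorase/resazurin was added; resorufin fluorescence (525/598 nm) was read after 20 min.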
Giardia growth – qHTS Assay for Inhibitors of Fructose-1,6-bisphosphate Aldolase from Giardia Lamblia: Giardia lamblia growth inhibition; shares compounds with Giardia FBPA inh-1; Giardia lamblia trophozoite growth inhibition; Potency, µM (top dose mostly 57.5 µM), for the others: at the top dose activity change, negative = inhibition, most hits filed as inhibitors; 1,500 compounds, 5% hits;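 note: trophozoites exposed to compound for 48 h at 37 °C; nearly all actives have a fitted effect of over 70% in size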
Mammal cell tox – qHTS Assay for Inhibitors of Fructose-1,6-bisphosphate Aldolase from Giardia Lamblia: Mammalian cellular toxicity; shares compounds with Giardia FBPA inh-1; mammalian cell viability counter-screen, qHTS; Potency, µM (titrated, usually from 57.5 µM), without a hit: at the highest dose viability change, negative = toxicity, usual class: inhibitors; 1,500 compounds, 4% hits;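 note: Chinese hamster ovary cells used as mammalian cytotoxicity surrogate; viability measured as cellular ATP by luminescence; compound exposure lasted 48 h before reading; nearly all actives have a fitted effect of over 60% in size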
Giardia FBPA inh-2 – qHTS Assay for Inhibitors of Fructose-1,6-bisphosphate Aldolase from Giardia Lamblia: Primary screen confirmation | shares compounds with Giardia FBPA inh-1 | purified Giardia aldolase enzyme activity, qHTS | Potency, µM (doses to about 57.5 µM), without a hit: top-dose activity change, negative = inhibition, most hits filed as inhibitors | 1,500 compounds, 5% hits; note: nearly all actives have a fitted effect of over 45% in size
Rabbit FBPA inh – qHTS Assay for Inhibitors of Fructose-1,6-bisphosphate Aldolase from Giardia Lamblia: Rabbit FBPA Selectivity; 1,500 compounds, 4% hits; Potency, µM (titrated, usually from 57.5 µM), without a hit: at the top dose activity, negative = inhibition, actives largely listed as inhibitors; Rabbit muscle FBPA enzyme inhibition, selectivity counter-screen; shares compounds with Giardia FBPA inh-1; note: nearly all actives have a fitted effect of over 60% in size
Target sequence (P00883 whole entry, looked up): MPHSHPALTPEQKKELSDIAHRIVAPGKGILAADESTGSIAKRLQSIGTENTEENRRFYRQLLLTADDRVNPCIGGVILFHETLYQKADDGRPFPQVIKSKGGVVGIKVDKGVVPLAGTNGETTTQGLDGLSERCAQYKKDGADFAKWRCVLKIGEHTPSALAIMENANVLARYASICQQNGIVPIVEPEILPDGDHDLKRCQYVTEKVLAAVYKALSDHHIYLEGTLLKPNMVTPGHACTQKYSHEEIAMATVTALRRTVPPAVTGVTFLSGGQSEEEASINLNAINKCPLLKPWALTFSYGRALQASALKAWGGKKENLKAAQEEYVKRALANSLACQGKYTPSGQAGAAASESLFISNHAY
GAPDH counter – qHTS Assay for Inhibitors of Fructose-1,6-bisphosphate Aldolase from Giardia Lamblia: Coupling assay counterscreen confirmation | Potency, µM (titrated, usually from 57.5 µM), for inactives: at the top dose activity change, negative = inhibition, actives largely listed as inhibitors | 1,500 compounds, 6% hits | GAPDH coupling enzyme counterscreen, biochemical, qHTS | shares compounds with Giardia FBPA inh-1 | AID 2795, 2010; note: nearly all actives have a fitted effect of over 55% in size
An asterisk follows results filed as active; ? = inconclusive; / = not tested or not shown; [ ] = dose if it differs, or a comment. Only some compounds are listed: those with a hit (about 0.95% of all), similar ones and a draw of the others. Unless noted, calls come from the whole dose curve; as a rule, active = well fitted curve in the direction sought with a large enough effect; inconclusive = small, poorly fitted or top-dose-only effect, or another doubt; inactive = no such curve, though single readings can be large; an effect the other way counts as inactive or inconclusive. % is set by controls: 0 for no effect and ±100 for the full control effect; potency is the fitted concentration of half-maximal effect.

SMILES	RE007 growth inh	LmPK inhibitor	Tb PYK inh	Giardia FBPA inh-1	Giardia growth	Mammal cell tox	Giardia FBPA inh-2	Rabbit FBPA inh	GAPDH counter
COc1cc(/C=C\c2ccc(OC)cc2OC)cc(OC)c1	/	/	/	-2%	/	/	/	/	/
O=C(NN1C(=O)CSC1=S)c1cccnc1	2%	0%	-6%	16µM*	10%	-1%	1%	3%	11%
O=C(O)CN1C(=O)CN=C(c2ccccn2)c2cc(Cl)ccc21	1%	-4%	2%	20µM*	-15%	-3%	0%	7%	8%
Cc1cccc(C(=O)NC(=S)NNC(=O)c2ccccc2Cl)c1	-46%	0%	-29%	?	-16%[38.3 µM]	-27%	6%	-20%	-19%
Cc1ccc(C(C)C)c(OCC(=O)NN=C(CCl)CCl)c1	/	3%	/	16µM*	?	2%	-7%	-3%	-2%
Cn1c2ccccc2c2cc(/C=N/NC(=O)c3cc(O)ccc3O)ccc21	-13%	0%	-13%	25µM*	-10%	1%	?	-7%	-29%
NC(=S)N/N=C/c1ccc(C(F)(F)F)cc1	-4%	-1%	-10%	?	/	/	/	/	/
CC(C)n1cnc2c(=S)nc[nH]c21	/	-2%	-13%	3.2µM*	6%[38.3 µM]	-2%	-2%	-20%	?
COc1ccc(CN2CCN(Cc3c[nH]c4ccccc34)CC2)cc1	-16%	-11%	28%	?	-9%[38.3 µM]	2%	-4%	-5%	-12%
COc1cccc(CN2CCN(Cc3cc(OC)c(OC)cc3OC)CC2)c1	-5%	-8%	2%	14µM*	-25%	4%	-5%	5%	5%
CCN1CCc2c(sc(NC(=O)C3CCCCC3)c2C(=O)OC)C1	8%	-2%	-2%	18µM*	-16%	-11%	5%	13%	6%
COc1cc(/C=N/Nc2nc(C)cc(C)n2)ccc1O	-15%	/	5%	/	/	/	/	/	/
COc1ccc(-n2c(=S)[nH]c3[nH]ncc3c2=O)cc1	5%	-13%	?	18µM*	-11%[10.4 µM]	7%	1%	3%	10%
O=C(N/N=C/c1ccccn1)C(=O)N1CCCCCC1	-7%	-5%	0%	18µM*	20%	0%	7%	1%	4%
COc1ccc(/C=N\N2CCN(Cc3ccccc3Cl)CC2)cc1	?	-6%	14%	16µM*	-12%[10.4 µM]	-11%	-1%	6%	6%
O=C1C(Cl)=C(Nc2ccccc2)C(=O)c2ccccc21	6%	-3%	-3%	?	/	/	/	/	/
COc1ccc(-n2nc(N)c3c(=O)oc(N(C)C)nc32)cc1	-9%	-7%	2%	1%	/	/	/	/	/
